Laboratory results taken from the supplement of paper PMC6555819.

Assays:
Assay in all cases: PBM binding z-score (relative to random genomic background probes); higher = stronger binding; sequences stand for … in GC…GCGATTGACAGCGTAGAATGAAGG
[1] = system: FXR:RXRa (NR concentration 270 nM, RXRa partner concentration 90 nM)
Outline: (§1)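 Antibodies against each partner of ligand-free nuclear receptor dimers (one per run) detected binding on custom Agilent 4×180K protein-binding microarrays after 1 h incubation. The double-stranded probes had 34-nt variable regions carrying direct-repeat seeds, single-nucleotide variants, half-site ablations and random human genomic background sequences. Binding z-scores, from regression-normalized fluorescence, use the random background probes as reference.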

[2] = system: LXRa:RXRa (NR concentration 270 nM, RXRa partner concentration 90 nM)
Outline: as §1

[3] = system: LXRa homodimer (NR concentration 270 nM)
Outline: as §1

[4] = system: LXRb:RXRa (NR concentration 270 nM, RXRa partner concentration 90 nM)
Outline: as §1

[5] = system: LXRb homodimer (NR concentration 270 nM)
Outline: as §1

[6] = system: PPARa:RXRa (NR concentration 270 nM, RXRa partner concentration 90 nM)
Outline: as §1

[7] = system: PPARg:RXRa (NR concentration 180 nM, RXRa partner concentration 90 nM)
Outline: as §1

[8] = system: PPARg:RXRa 270nM:90nM, anti-RXR (NR concentration 270 nM, RXRa partner concentration 90 nM)
Outline: as §1

[9] = system: PPARg:RXRa 30nM:10nM, anti-RXR (NR concentration 30 nM, RXRa partner concentration 10 nM)
Outline: as §1

[10] = system: PPARg:RXRa 90nM:30nM, anti-RXR (NR concentration 90 nM, RXRa partner concentration 30 nM)
Outline: as §1

[11] = system: PPARg:RXRa DBDmut IVT, anti-RXR (DBD mutation: RXRa K156A/R161A, NR concentration 270 nM, RXRa partner concentration 90 nM)
Outline: as §1

[12] = system: PPARg:RXRa IVT, anti-PPARg (NR concentration 270 nM, RXRa partner concentration 90 nM)
Outline: as §1

[13] = system: PPARg DBDmut:RXRa IVT, anti-PPARg (DBD mutation: PPARg1 K132A/R137A, NR concentration 270 nM, RXRa partner concentration 90 nM)
Outline: as §1

[14] = system: PPARg DBDmut IVT, anti-PPARg (DBD mutation: PPARg1 K132A/R137A, NR concentration 270 nM)
Outline: as §1

[15] = system: PPARg homodimer (NR concentration 180 nM)
Outline: as §1

[16] = system: PXR:RXRa (NR concentration 270 nM, RXRa partner concentration 90 nM)
Outline: as §1

[17] = system: PXR homodimer (NR concentration 270 nM)
Outline: as §1

[18] = system: RARa:RXR (NR concentration 270 nM, RXRa partner concentration 90 nM)
Outline: as §1

[19] = system: RARa homodimer (NR concentration 270 nM)
Outline: as §1

[20] = system: RARb:RXRa (NR concentration 270 nM, RXRa partner concentration 90 nM)
Outline: as §1

Sequence	PBM binding z-score [1]	PBM binding z-score [2]	PBM binding z-score [3]	PBM binding z-score [4]	PBM binding z-score [5]	PBM binding z-score [6]	PBM binding z-score [7]	PBM binding z-score [8]	PBM binding z-score [9]	PBM binding z-score [10]	PBM binding z-score [11]	PBM binding z-score [12]	PBM binding z-score [13]	PBM binding z-score [14]	PBM binding z-score [15]	PBM binding z-score [16]	PBM binding z-score [17]	PBM binding z-score [18]	PBM binding z-score [19]	PBM binding z-score [20]
AGTCAAAGTTCAGGACGAGGTAACCTAAAGCACG	4.17	3.71	1.24	1.96	0.245	3.49	4.24	4.79	2.04	3.75	-0.128	2.2	0.0369	0.548	2.47	2.74	1.53	2.96	0.958	4.23
GTACCTAGGTGAATAGGTCGTTGATGAGTAGGCG	0.327	0.577	-0.19	0.185	-0.886	1.93	1.83	2.16	0.782	1.89	2.96	3.55	-0.531	-0.303	0.221	0.327	-0.195	1.03	0.134	1.15
ACTACTAGTTGACTTAGGGCAACCGATACGACGC	0.249	0.17	0.195	0.0613	0.134	0.123	1.04	0.267	0.432	0.312	0.365	0.47	0.77	0.857	0.669	0.14	-0.0753	0.458	0.347	0.59
CGAACTAGTTCAGAACAGGACAGTGAAGGATGAT	0.0852	-0.165	-0.0634	-0.449	-0.667	-0.356	0.524	-0.523	-0.163	-0.675	-0.157	-0.211	0.34	0.0845	-0.297	0.137	0.378	0.131	-0.252	0.618
TCTCGTAGATCAGCAGGTTAAGAAAGCTGGCCAA	-0.53	-0.117	-0.522	0.0597	-1.13	0.428	-0.691	1.22	2.41	2.08	1.33	-0.478	-0.653	-0.513	-0.593	-0.00394	-0.361	0.521	-0.998	-0.0596
ACTAGCAGGCCAAGTCTGGGTCACTCAAACAAAG	0.226	0.263	0.0484	0.796	-1.12	2.38	0.901	1.28	0.18	0.56	2.25	3.03	-0.209	-0.38	0.811	0.664	-0.106	1.59	-0.573	1.75
GCTCGGAGGATAAGGTCAGAGCTTTGTCCGTAGA	2.22	1.66	-0.483	1.26	-1.34	2.62	0.136	1.3	-0.139	0.94	-0.248	0.29	-0.531	-1.51	0.565	1.86	-0.244	2.62	-0.904	3.29
TCTTGTAGATCATCAGGTTAAGAAAGCTGGCCAA	0.48	0.703	0.27	0.642	-0.0532	0.993	-0.352	1.6	2.71	1.98	2.18	1.18	1.16	0.736	0.119	0.47	-0.117	0.63	0.422	0.398
CCTAGCAGGCCTATCTGGGTCACTCAAGGCTTGA	0.317	0.546	-0.58	0.838	-1.2	3.07	1.7	2.01	-0.0826	1.15	3.65	4.63	-0.467	-0.863	0.541	0.789	-0.468	1.38	-0.645	0.909
GCTTACGCGTCAAAGGTTATAGCATGAATAGAAT	1.21	1.97	-0.0765	2.18	-0.553	3.38	3.1	3.84	2.28	4.07	-0.0505	0.407	-0.0262	0.00309	1.46	2.22	-0.288	3.3	-0.0243	1.22
CATACTGGGCCAAGGTCATTGATCAGTCAAAGCA	3.54	3.16	1.14	3.19	0.044	4.12	4.1	4.28	2.31	3.8	3.65	4.49	0.346	-0.286	2.02	3.78	2.15	4.01	0.356	3.35
